Measured values: PubChem BioAssay (EPA / NIEHS)
Results filed as inconclusive are left out. Some structures have more than one record in an assay (separate samples or runs), and their calls can disagree. The source made the active and inactive calls. Rule for the calls, unless noted: active = hit-call score of the fitted dose curve at least 0.9, where 1 is the maximum; inactive = score below 0.9.

Columns and labels:
[1] = CCTE_Shafer_MEA_dev_network_spike_duration_std: CCTE's Neural Network Formation Assay for Standard Deviation of Network Spike Duration, Shafer Lab (AID 2284052);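 note: area under curve of spike duration SD across recording days 5 to 12; hits are decreases in network spike duration SD versus DMSO vehicle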
Outline: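 Read-out is the trapezoidal area-under-the-curve across recordings made on days 5, 7, 9 and 12, fitted in the negative direction against DMSO baseline. Neurons were primary rat cortical cells treated from day 0, with treatment renewed at each feed.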

[2] = CCTE_Shafer_MEA_dev_per_network_spike_spike_number_mean: CCTE's Neural Network Formation Assay for Mean Number of Spikes in a Network Spike, Shafer Lab (AID 2284053)
Outline: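 Continuous twelve-day exposure of developing rat cortical networks grown over 16 microelectrodes per well; spontaneous firing is captured at four time points, and the per-network-spike spike number is integrated over development by trapezoidal AUC.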

[3] = CCTE_Shafer_MEA_dev_per_network_spike_spike_percent: CCTE's Neural Network Formation Assay for Percent of Spikes in a Network Spike, Shafer Lab (AID 2284054)
Outline: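 Developing networks of rat cortical neurons are dosed at day 0 and recorded extracellularly four times up to day 12. The endpoint is the area under the curve of percent spikes in network spikes, fitted in the negative direction relative to DMSO.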

[4] = CCTE_Shafer_MEA_dev_LDH: CCTE's Lactate Dehydrogenase Assay for Cytotoxicity in the Neural Network Formation Assay, Shafer Lab (AID 2284068; active = hit-call score of the fitted dose curve at least 0.9, where 1 is the maximum;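 note: exposure for twelve days from plating with re-dosing on DIV 5 and 9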)
Outline: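 Cytotoxicity companion to network-formation recordings: rat cortical neurons received compound over 12 days of development, re-dosed at DIV 5 and 9 feeds. Viability was inferred from LDH enzyme activity relative to DMSO.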

[5] = CCTE_Shafer_MEA_dev_mutual_information_norm: CCTE's Neural Network Formation Assay for Mutual Information Normalization, Shafer Lab (AID 2284091);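 for AC50: mutual information between electrodes summarised as area under curve across four recording days; potency is for a decrease in mutual information relative to DMSO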
Outline: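 Exposure of primary rat cortical neurons began at plating and ran to DIV 12, with full media and treatment renewal after DIV 5 and 9 recordings. Mutual information AUC (DIV 5–12) was analysed for loss versus DMSO.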

[6] = CCTE_Shafer_MEA_dev_correlation_coefficient_mean: CCTE's Neural Network Formation Assay for Mean Correlation Coefficient, Shafer Lab (AID 2284093);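 for AC50: well mean pairwise spike train correlation integrated as AUC over recording days 5 to 12; potency fitted for loss of correlation relative to DMSO vehicle wells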
Outline: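 Read-out: well-mean correlation coefficient of spike trains between electrode pairs, collapsed over four recording days as trapezoidal area-under-the-curve. Developing rat cortical neuron networks grown on MEAs received test chemical continuously from plating.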

[7] = CCTE_Shafer_MEA_acute_LDH: CCTE's Lactate Dehydrogenase Assay for Cytotoxicity in the Neural Acute Assay, Shafer Lab (AID 2284086; active = hit-call score of the fitted dose curve at least 0.9, where 1 is the maximum;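 note: active means LDH release rises above DMSO vehicle level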)
Outline: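 Medium collected from MEA wells of primary rat cortical cultures (DIV 13 or 15) immediately after 40 min chemical exposure is assayed spectrophotometrically for lactate dehydrogenase activity. Endpoint fitted in positive direction versus DMSO.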

[8] = CCTE_Shafer_MEA_dev_AB: CCTE's Alamar Blue Assay for Cytotoxicity in the Neural Network Formation Assay, Shafer Lab (AID 2284083; active = hit-call score of the fitted dose curve at least 0.9, where 1 is the maximum;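 note: resazurin reduction fluorescence as viability of cultured neurons; twelve days of exposure from plating with re-dosing on DIV 5 and 9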)
Outline: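 Fluorescent resazurin reduction serves as the viability read-out, with DMSO as negative control and baseline. Cells were primary rat cortical neurons grown on MEA plates and dosed from day 0 to day 12, treatment renewed on DIV 5 and 9.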

DIO3 (gene 1735) = assay: CCTE_GLTED_hDIO3: CCTE's human Deiodinase 3 (DIO3) Inhibition Assay, Great Lakes Toxicology and Ecology Division (GLTED) Lab (AID 2284055; active = hit-call score of the fitted dose curve at least 0.9, where 1 is the maximum;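 for AC50: potency is for inhibition seen as loss of released iodide signal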)
Outline: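 Human type 3 deiodinase, expressed via adenovirus system, was exposed to test chemicals for 3 hours in a cell-free format. Released iodide was then determined spectrophotometrically by Sandell-Kolthoff; plates ran in triplicate.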

[9] = UKN2_HCS_IMR90_neural_migration: University of Konstanz (UKN) Leist Lab Neural Crest Cell Migration Assay in human induced IMR90 Pluripotent Stem Cells (UKN2) (AID 2284204); conditions: actives raise or lower the signal
Outline: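 Using a 96-well stopper format with PLO/laminin/fibronectin coating, neural crest cells from iPSC migrate in cytokine-supplemented N2-S medium; after 24 h, chemicals are applied for a further 24 h, then cells are imaged after dye staining.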

Measured: AC50

COC(=O)CCC(F)(F)C(F)(F)C(F)(F)C(F)(F)F
inactive: [1] | [2] | [3] | [4] | [5] | [6]

NC(=O)C(F)(F)C(F)(F)C(F)(F)C(F)(F)F
inactive: [1] | [2] | [3] | [5] | [6]

CCCCCCOC(=O)c1ccccc1O
inactive: [7]

CCCCC(CC)COP(=O)(O)OCC(CC)CCCC (stereo not drawn)
inactive: [7]

O=S(=O)(OCCOC(F)(F)F)C(F)(F)F
inactive: [1] | [2] | [3] | [5] | [6]

OCC(F)(F)C(F)(F)C(F)(F)C(F)F
not listed: [7] | DIO3 (gene 1735) | [9]
inactive: all other assays above

FC(F)(F)C(F)(F)CNCC(F)(F)C(F)(F)F
inactive: [1] | [2] | [3] | [5] | [6]

O=C(O)C(F)(F)C(F)(F)C(F)F
inactive: [1] | [2] | [3] | [4] | [5] | [6]

N=C(N)C(F)(F)C(F)(F)C(F)(F)C(F)(F)C(F)(F)C(F)(F)C(F)(F)F
active: [4] 24.5 µM | [8] 23.9 µM | [6] 15 µM
inactive: [1] | [2] | [3] | [5]

O=C(O)C(F)(F)C(F)(F)C(F)(F)C(F)(F)C(F)(F)C(F)(F)C(F)(F)C(F)(F)C(F)(F)C(F)(F)C(F)(F)C(F)(F)C(F)(F)F
active: DIO3 (gene 1735) 33.1 µM

OCC(F)(F)C(F)(F)C(F)(F)F
inactive: [1] | [2] | [3] | [8] | [5] | [6]

CC(Cc1ccc(O)c(O)c1)C(C)Cc1ccc(O)c(O)c1 (stereo not drawn)
active: DIO3 (gene 1735) 0.0863 µM

O=C(O)C(F)(F)C(F)(F)C(F)(F)C(F)(F)C(F)(F)C(F)(F)C(F)(F)C(F)(F)C(F)(F)C(F)(F)C(F)(F)C(F)(F)F
active: DIO3 (gene 1735) 32.8 µM

OC[C@@H](O)[C@@H](O)[C@H](O)[C@@H](O)CO
not listed: [7] | DIO3 (gene 1735) | [9]
inactive: all other assays above

O=C(O)C=C(C(F)(F)F)C(F)(F)F
inactive: [1] | [2] | [3] | [4] | [5] | [6]

OCCCC(F)(F)C(F)(F)C(F)(F)F
inactive: [1] | [2] | [3] | [4] | [5] | [6]

FC(F)(F)C(F)(F)C(F)(F)C(F)(F)C(F)(F)C(F)(F)CC1CO1 (stereo not drawn)
inactive: [1] | [2] | [3] | [5] | [6]

CC(CCl)OP(=O)(OC(C)CCl)OC(C)CCl (stereo not drawn)
active: [2] 50 µM | [3] 50 µM | [4] 50 µM
inactive: [1] | [2] | [3] | [4] | [8] | [5] | [6] | [9]

O=P(O)(O)OCCC(F)(F)C(F)(F)C(F)(F)C(F)(F)C(F)(F)C(F)(F)F
active: [4] 21.5 µM | [8] 24.7 µM
inactive: [1] | [2] | [3] | [5] | [6]

O=C(O)C(F)(F)C(F)(F)C(F)(F)F
inactive: [1] | [2] | [3] | [4] | [5] | [6]

C=CC(=O)OCC(F)(F)C(F)(F)C(F)(F)C(F)(F)COC(=O)C=C
inactive: [1]
active: [2] 4.18 µM | [3] 4.37 µM | DIO3 (gene 1735) 32.8 µM | [4] 4.28 µM | [8] 4.78 µM | [5] 2.2 µM | [6] 4.1 µM

O=C(O)C(F)(F)C(F)(F)C(F)(F)C(F)(F)C(F)(F)C(F)(F)C(F)(F)C(F)(F)C(F)(F)C(F)F
active: DIO3 (gene 1735) 138 µM
not listed: [7] | [9]
inactive: all other assays above

OCC(F)(F)C(F)(F)C(F)(F)C(F)(F)C(F)(F)C(F)F
not listed: [7] | DIO3 (gene 1735) | [9]
inactive: all other assays above

c1ccc(B(c2ccccc2)c2ccccc2)cc1
active: DIO3 (gene 1735) 100 µM

CCN(Cc1cccc(S(=O)(=O)O)c1)c1ccc(C(=C2C=CC(=[N+](CC)Cc3cccc(S(=O)(=O)O)c3)C=C2)c2ccc(O)cc2S(=O)(=O)[O-])cc1
active: DIO3 (gene 1735) 51.3 µM

C=C(C)C(=O)OCC(F)(F)C(F)(F)C(F)(F)F
inactive: DIO3 (gene 1735)

O=S(=O)(OCC(F)F)C(F)(F)F
inactive: [1] | [2] | [3] | [4] | [5] | [6]

O=C(O)C(F)(F)C(F)(F)C(F)(F)C(F)(F)C(F)(F)C(F)(F)C(F)(F)C(F)(F)Cl
inactive: [1] | [2] | [3] | [4] | [5] | [6]

CC(C)(C)C(=O)CC(=O)C(F)(F)C(F)(F)C(F)(F)F
inactive: [1] | [5]
active: [2] 25.3 µM | [3] 22.5 µM | [4] 21.9 µM | [8] 23.9 µM | [6] 24.1 µM

FC(F)(F)C(F)(F)C(F)(F)C(F)(F)C(F)(F)CCI
active: [2] 15 µM | [4] 21.8 µM | [8] 23.9 µM | [6] 25.2 µM
inactive: [1] | [3] | [5]

Cc1ccc(S(=O)(=O)OCC(F)(F)C(F)(F)C(F)(F)C(F)(F)C(F)(F)C(F)F)cc1
inactive: [1] | [2] | [3] | [4] | [5] | [6]
